In the supplement of paper PMC6555819:

Each sequence was assayed on LXRb:RXRa (NR concentration 270 nM, RXRa partner concentration 90 nM) (assay: PBM binding z-score (relative to random genomic background probes); higher = stronger binding; sequences stand for … in GC…GCGATTGACAGCGTAGAATGAAGG).
Description: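 Protein-binding microarray (Agilent 4x180K custom design, double-stranded 60-nt probes: 5' GC cap, 34-nt variable region, 24-nt constant primer region; full probe sequence given). Purified or IVT nuclear receptor:RXRα heterodimers (3:1 NR:RXRα, mostly 270:90 nM) or homodimers were incubated for 1 h in PBS with 2% milk and no ligand, then detected with Alexa488 antibodies. Fluorescence from o1-orientation probes (~5 replicates averaged) was converted to z-scores against 500 random hg19 background probes. Variable regions are seed direct-repeat (DR0–DR5) sites, all their single-nucleotide variants and half-site ablations.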
With CCAACTGGGCCAAAAAGGTCATTGATGCCGATAA the PBM binding z-score was 4.36. In the case of GCTTACAGGTCAAAGGTTATAGCATGAATAGAAT, the PBM binding z-score was 6.06. ATCGAAAGGTCCACGAGGTGAGTATACACCGTTT gave a PBM binding z-score of -0.0349. For GCTGCTAGGTCAACTGATGGTCACCTAAAGCTCG, the PBM binding z-score was 2.31. For TCTTGTAGATCGATAGAGGTTAAGAAAGTGCGCT, the PBM binding z-score was 1.52. In the case of GTTACAGGGTCAAGGCCAGAGTACGCGTATTGAT, the PBM binding z-score was 3.64. Work on GCTAGTTGGTCAGTAAAATGTCACACACCGGTCG yielded a PBM binding z-score of -0.14. TAGCCTAGGTCATACAGGGGCCAGTATAGAAAGC was tested, and the PBM binding z-score was 2.48. Work on AGAATGAGGTCACCAAAGATCAGGGAAACGCTTG yielded a PBM binding z-score of 5.13. For CGAACAAGGTCATCCAGGACAGTGAATACATTGA, the PBM binding z-score was 4.67. Work on CAAACCAGGTCAAAGGTCAAAGTCGAGCCAACCA yielded a PBM binding z-score of 7.49. AGTCAAAGTTGAGGACGAGGTAACGTAAAGCACG gave a PBM binding z-score of -0.0986. With AGAATGAGGTCATACGTAGATCAGGGAAGAAAGT the PBM binding z-score was 5. For AGAATGAGGTTAAACGTAGATCAGGGAAGAAAGT, the PBM binding z-score was 2.42. In the case of TTACCAAGGTGAACGGTCGTTGATGCACGCCTTG, the PBM binding z-score was 0.334. Work on ATATGTAGGTTAGCTGGGGTCATTCACACTAGGC yielded a PBM binding z-score of 5.1. Work on CGTCCGAGGTCAAGGTCAGTGAAAGAGACTCGAA yielded a PBM binding z-score of 5.26. Sequence TATACAGGGTCAAAGGCCAAAGTACGAATGTCGA has a PBM binding z-score of 5.4. In the case of CGAACGAGGTCAAAGGACAGTGAAAGGCGACGTA, the PBM binding z-score was 4.81. TATTCAGGGTCAAAGGCCAGAGTACGAATGTCGA gave a PBM binding z-score of 5.77. With CCGACTGGGGCAAGGTCACCATAACGCACAGCCA the PBM binding z-score was 2.81. For CGAACTAGGTCATCCAGGTCAGTGAATACATTGA, the PBM binding z-score was 2.98. TAGCCTAGGTCATGCGGGCCAATATAGTGTCGGC showed a PBM binding z-score of 1.9. For AGTCAAAGTTCAGGACGAGGTAACGTTAAGCACG, the PBM binding z-score was 1.77. TCTAGTTGGTCACGGAGGACACACACGACGGGTA showed a PBM binding z-score of 0.424. AGAACGAGGTCACGCTGAGTTGATAGCAGAGTAG was tested, and the PBM binding z-score was 5.24. In the case of AGTCAAAGTGCATCTAGGTAACGTAAGATATGCT, the PBM binding z-score was 0.11. CGAACTAGGTCAAGGCCAGTGAATCTCCGCACGC gave a PBM binding z-score of 1.44. Sequence CCTGCGAGGTCATGGTCAGCTAATCTACAGTATG has a PBM binding z-score of 4.6. Sequence AACGAAAGGTCGAAGGTGAGTATACCCACCCGAA has a PBM binding z-score of 3.06. For GATACAGGGTCAAGGTCAGAGTACGCGTATTGAT, the PBM binding z-score was 4.85. TCTAGTCGGTCAAAGGTCACACACTCGAAATGCG showed a PBM binding z-score of 5.97. CCTGCTAGGTCATGGTCAGCGAATCTACAGTATG was tested, and the PBM binding z-score was 1.54. For ACTTACGGCTCAACGAGGTTATAGCACGCGTATA, the PBM binding z-score was 0.741. Sequence AGAATGAGATTACCAAAGATCAGGGAAACGCTTG has a PBM binding z-score of -0.266. CGTCCAAGGTCAATGCTAGATCAGTGAAAGCATT gave a PBM binding z-score of 3.56. In the case of TAGCCGAGGTCATTCAGGGGCCAGTATAGAAAGC, the PBM binding z-score was 5.52. For CCTACTGGGCCAAAAAGTTCATTGATGCCGATAA, the PBM binding z-score was 1.09. CGAACTAGGTCGCCAGGACAGTGAAGAGGTTGGA was tested, and the PBM binding z-score was -0.222. CCTTACGGGTCACGAGGTTGTAGCACGACGAGCG showed a PBM binding z-score of 3.44.
